According to PubChem BioAssay:
Values joined by “and” are separate entries in the source; they are usually repeats but may differ in a detail not shown here. Equal values may be shown once. Values without a mark were called inactive. For some assays here: Results with a measured potency or affinity are listed apart. Active and inactive are the calls of the source. Unless noted, the rule behind the calls is not given here.

Key:
[1] = antimalarial activity against Dd2 strain (AID 2302;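 active = growth inhibition above 50% at the single 2 µM test dose, taken to imply half-maximal potency below 2 µM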;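 note: 0% = DMSO untreated growth and 100% = chloroquine plus artemisinin killed control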); conditions: P. falciparum Dd2 in RBCs, LDH growth readout, 72 h; at 2 µM; hits give high values
[2] = HepG2 cytotoxicity, primary screen, cytotoxicity control for P. falciparum antimalarial project, cell-based, ATP luminescence (AID 2303;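 active = inhibition above 50%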;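 note: 0% = DMSO wells and 100% = digitonin-killed cells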); conditions: HepG2 viability, 24-48 h, at 10 µM, hits give high values
[3] = target: L-lactate dehydrogenase (Plasmodium falciparum (isolate CDC / Honduras)) (UniProt Q27743); test: PfLDH activity inhibition – cell lysate, 3D7 strain, counter-screen for P. falciparum growth inhibition project (AID 2304);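 note: 0% = vehicle and 100% = reference inhibitor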; conditions: P. falciparum 3D7 crude extract, LDH APAD/NBT absorbance; at 2 µM; hits give high values
[4] = inhibition of 3D7 malaria parasite growth – strain 3D7 (AID 2306);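 note: 0% = DMSO wells and 100% = chloroquine plus artemisinin control wells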; conditions: P. falciparum 3D7 erythrocytic growth, LDH absorbance, 72 h; at 2 µM; hits give high values
[5] = target: Calcium-dependent protein kinase 1 (Plasmodium falciparum (isolate 3D7)) (UniProt P62344); test: PfCDPK1 kinase inhibitors, biochemical, TCAMS library (AID 1159585; cut-off not given, nearly all actives have IC50 up to about 0.98 µM;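 note: inhibitors leave more ATP so luminescence rises with inhibition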); conditions: recombinant PfCDPK1, Kinase-Glo ATP depletion luminescence
[6] = target: Plasmodium falciparum protein kinase 6 (PK6, PF3D7_1337100) (UniProt Q8IDW1); test: PfPK6 kinase inhibitors, biochemical, TCAMS library (AID 1159586); conditions: recombinant PfPK6, Kinase-Glo ATP depletion luminescence
[7] = target: Protein kinase 7 (PK7), Plasmodium falciparum 3D7 (PF3D7_0213400) (UniProt Q7YTF7); test: inhibition of Plasmodium PK7 catalytic activity – biochemical, TCAMS antimalarial set, Kinase-Glo luminescence (AID 1159587); conditions: recombinant PfPK7, Kinase-Glo ATP depletion luminescence
[8] = target: Calcium-dependent protein kinase 4 (Plasmodium falciparum (isolate 3D7)) (UniProt Q8IBS5); test: PfCDPK4 kinase inhibitors, biochemical, TCAMS library (AID 1159588; cut-off not given, nearly all actives have IC50 up to about 0.91 µM); conditions: recombinant PfCDPK4, Kinase-Glo ATP depletion luminescence
Calcium-dependent protein kinase 4 (Plasmodium falciparum (isolate 3D7)), sequence (Q8IBS5 whole entry, looked up): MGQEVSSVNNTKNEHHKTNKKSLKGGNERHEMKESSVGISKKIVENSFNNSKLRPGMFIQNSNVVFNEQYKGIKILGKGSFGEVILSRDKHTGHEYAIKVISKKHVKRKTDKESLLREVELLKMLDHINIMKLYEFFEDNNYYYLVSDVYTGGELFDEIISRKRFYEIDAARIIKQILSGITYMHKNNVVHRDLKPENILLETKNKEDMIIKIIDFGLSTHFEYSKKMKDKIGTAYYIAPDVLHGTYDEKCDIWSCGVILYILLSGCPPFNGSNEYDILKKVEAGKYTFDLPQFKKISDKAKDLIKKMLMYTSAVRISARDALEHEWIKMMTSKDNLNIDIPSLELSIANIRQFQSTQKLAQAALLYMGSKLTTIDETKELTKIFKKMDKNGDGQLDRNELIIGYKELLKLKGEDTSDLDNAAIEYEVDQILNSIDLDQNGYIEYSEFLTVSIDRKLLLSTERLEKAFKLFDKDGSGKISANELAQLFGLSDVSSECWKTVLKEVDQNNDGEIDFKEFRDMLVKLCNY

Calcium-dependent protein kinase 1 (Plasmodium falciparum (isolate 3D7)), sequence (P62344 whole entry, looked up): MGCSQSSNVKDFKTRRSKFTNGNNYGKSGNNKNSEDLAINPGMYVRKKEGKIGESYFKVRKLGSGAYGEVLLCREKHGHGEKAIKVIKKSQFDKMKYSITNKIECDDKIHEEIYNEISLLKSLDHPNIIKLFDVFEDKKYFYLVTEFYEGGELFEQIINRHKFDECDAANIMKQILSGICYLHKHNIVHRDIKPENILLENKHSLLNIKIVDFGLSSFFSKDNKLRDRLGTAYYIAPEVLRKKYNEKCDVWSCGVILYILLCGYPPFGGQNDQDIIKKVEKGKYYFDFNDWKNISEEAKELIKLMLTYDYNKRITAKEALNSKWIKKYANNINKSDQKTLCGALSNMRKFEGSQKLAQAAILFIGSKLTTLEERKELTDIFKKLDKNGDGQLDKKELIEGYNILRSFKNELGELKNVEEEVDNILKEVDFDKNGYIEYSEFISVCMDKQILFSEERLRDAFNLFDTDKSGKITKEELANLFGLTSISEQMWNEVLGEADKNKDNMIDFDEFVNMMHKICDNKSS
Plasmodium falciparum protein kinase 6 (PK6, PF3D7_1337100), sequence (Q8IDW1 1-305): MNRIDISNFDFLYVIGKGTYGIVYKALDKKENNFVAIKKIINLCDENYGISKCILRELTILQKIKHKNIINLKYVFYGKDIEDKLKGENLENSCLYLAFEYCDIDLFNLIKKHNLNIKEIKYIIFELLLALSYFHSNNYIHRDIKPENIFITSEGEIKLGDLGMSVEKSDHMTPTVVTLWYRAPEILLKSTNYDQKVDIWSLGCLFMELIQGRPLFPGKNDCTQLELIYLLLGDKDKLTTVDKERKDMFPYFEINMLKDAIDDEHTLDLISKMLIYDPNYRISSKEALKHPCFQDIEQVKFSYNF
Protein kinase 7 (PK7), Plasmodium falciparum 3D7 (PF3D7_0213400), sequence (Q7YTF7 1-343): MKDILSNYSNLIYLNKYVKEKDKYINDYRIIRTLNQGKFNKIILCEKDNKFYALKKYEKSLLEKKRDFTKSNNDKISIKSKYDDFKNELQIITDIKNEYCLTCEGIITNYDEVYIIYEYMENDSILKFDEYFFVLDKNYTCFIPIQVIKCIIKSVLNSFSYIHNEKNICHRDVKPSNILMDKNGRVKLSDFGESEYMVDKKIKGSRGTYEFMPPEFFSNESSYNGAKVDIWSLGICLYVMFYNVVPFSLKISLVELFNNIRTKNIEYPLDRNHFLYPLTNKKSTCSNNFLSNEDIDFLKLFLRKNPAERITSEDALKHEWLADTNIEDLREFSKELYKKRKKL
L-lactate dehydrogenase (Plasmodium falciparum (isolate CDC / Honduras)), sequence (Q27743 whole entry, looked up): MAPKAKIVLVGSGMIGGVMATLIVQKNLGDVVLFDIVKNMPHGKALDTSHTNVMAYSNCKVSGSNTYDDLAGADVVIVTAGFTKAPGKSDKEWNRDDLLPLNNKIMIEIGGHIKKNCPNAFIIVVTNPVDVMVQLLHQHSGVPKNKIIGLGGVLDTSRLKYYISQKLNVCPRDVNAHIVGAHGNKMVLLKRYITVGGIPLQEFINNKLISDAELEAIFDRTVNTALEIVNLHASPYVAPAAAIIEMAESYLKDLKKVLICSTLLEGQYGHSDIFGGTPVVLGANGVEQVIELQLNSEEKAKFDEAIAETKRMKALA

| SMILES | growth inhibition [1] | inhibition [2] | inhibition [3] | growth inhibition [4] | outcome [5] | outcome [6] | outcome [7] | outcome [8] |
| --- | --- | --- | --- | --- | --- | --- | --- | --- |
| N#Cc1c(F)cc(N2CCC(NCC[C@H](N)Cc3ccc(F)c(F)c3)CC2)cc1F | 26% | 70% (active) | 4% | 102% (active) | inactive | inactive | inactive | inactive |
| CC[C@H]1CN2CC[C@H]1C[C@H]2[C@H](O)c1cc(N2CCCC(CO)C2)nc2ccc(OC)cc12 (some centres not stated) | 99% (active) | 11% | 2% | 100% (active) | inactive | inactive | inactive | inactive |
| CCCc1cc([C@@H](O)[C@@H]2C[C@@H]3CCN2C[C@@H]3CC)c2ccccc2n1 | 57% (active) | 9% | 2% | 100% (active) | inactive | inactive | inactive | inactive |
| CN(C(=O)OCc1ccccc1)C1CCC(CCN2CCC3(CC2)C(=O)NCN3c2cccc(C(F)(F)F)c2)(c2ccccc2)CC1 (configuration not stated) | 72% (active) | 19% | -2% | 80% (active) | inactive | inactive | inactive | inactive |
| CN(C)c1cccc(CN2CC=C(c3c[nH]c4ccc(Cl)cc34)CC2)c1 | 87% (active) | 40% | 3% | 93% (active) | inactive | inactive | inactive | inactive |
| CC(Cc1ccc(OCc2ccccc2)cc1)NCC(O)c1cccc(Cl)c1 (configuration not stated) | 99% (active) | 50% (active) | 5% | 99% (active) | inactive | inactive | inactive | inactive |
| N#Cc1ccc(N(CC(=O)NCCc2ccc(F)cc2)CC2CC2)c2ccccc12 | 23% | 28% | -2% | 91% (active) | inactive | inactive | inactive | inactive |
| COc1cccc(CN2CCC(CCOC(c3ccccc3)c3ccccc3)CC2)c1O | 99% (active) | 33% | 3% | 97% (active) | inactive | inactive | inactive | inactive |
| CCOC(C(=O)OCC1CCCN1C(C)C)(c1ccccc1)c1ccccc1 (configuration not stated) | 2% | -1% | -3% | 98% (active) | inactive | inactive | inactive | inactive |
| CC(=O)Nc1ccc(OCCN(CC(C)(C)C)c2ccc(C#N)c(C(F)(F)F)c2)c(Cl)c1 | 93% (active) | -6% | -1% | 87% (active) | inactive | inactive | inactive | inactive |
| OC(CNC12CC3CC(CC(C3)C1)C2)c1cccc(C(F)(F)F)c1 (configuration not stated) | 98% (active) | 16% | -3% | 97% (active) | inactive | inactive | inactive | inactive |
| COc1c(F)cc(CC(C)NCC(O)c2cccc(Cl)c2)cc1F (configuration not stated) | 86% (active) | 0% | 0% | 93% (active) | inactive | inactive | inactive | inactive |
| CCC1(C)CC(CCNCc2ccccc2O)(c2ccc(C)cc2)CCO1 (configuration not stated) | 66% (active) | 9% | -7% | 97% (active) | inactive | inactive | inactive | inactive |
| CCCCCCC(C)(C)c1cc(O)c2c(c1)OC(C)(C)c1ccncc1-2 | 99% (active) | 4% | 1% | 95% (active) | inactive | inactive | inactive | inactive |
| CC[C@H]1CN2CC[C@@H]1C[C@@H]2[C@@H](O)c1cc(-c2ccc(F)cc2)nc2ccc(OC)cc12 | 64% (active) | 18% | -4% | 98% (active) | inactive | inactive | inactive | inactive |
| Cn1nc(-c2ccc(S(=O)(=O)NC3CCC(CN4CCC(c5c[nH]c6ccccc56)CC4)CC3)s2)cc1C(F)(F)F (configuration not stated) | 29% and 24% | 35% and 38% | -2% and 9% | 98% (active) and 96% (active) | inactive | inactive | inactive | inactive |
| Cc1[nH]c2ccccc2c1C1=CCN(CCCCC23CCCc4cccc(c42)NC3=O)CC1 (configuration not stated) | 91% (active) | 9% | -4% | 95% (active) | inactive | inactive | inactive | inactive |
| O=C(CCc1ccco1)NC1CCN(CC2(c3ccc(Cl)cc3)CCC2)CC1 | 67% (active) | -12% | -2% | 99% (active) | inactive | inactive | inactive | inactive |
| CCCc1c(C(=O)NC2CCC(CN3CCC(c4c[nH]c5ccccc45)CC3)CC2)cnn1-c1ccc(Cl)cc1 (configuration not stated) | 37% | 53% (active) | 1% | 90% (active) | inactive | inactive | inactive | inactive |
